We go through 21 molecules from PubChem BioAssay (NCATS).

Where “and” joins values, the source holds several entries; their conditions need not be identical. Identical values can stand only once. Results filed as inconclusive are left out. A number with no mark means an inactive call. Calls of active or inactive are those of the source. Calls follow the shape of the dose curve; as a rule, active = well fitted inhibition curve with a large enough effect; inconclusive = small, poorly fitted or top-dose-only effect; inactive = flat fitted curve, though single readings scatter.

Common to all, as to experiment: Cytotoxic Profiling of Annotated Libraries Using Quantitative High-Throughput Screening (AID 1296008); also: nearly all actives have a fitted effect of over 60% in size
Conditions in all cases: Five cell lines viability, CellTiter-Glo ATP luminescence, 48-72 h; max response: stronger effect = lower value

For one test, the system named is CRL-7250. Put shortly:
(§1)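 Compounds were pin-transferred onto cells and incubated 48 or 72 hr at 37 degree Celsius, 95% humidity. CellTiter-Glo was added, plates sat 10 min at room temperature, then ATP-coupled luminescence was imaged as the viability read-out.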

The test system of a further test is HEK293. Put shortly: as §1
For a further test, the system named is HaCat. The gist of the method: as §1
The next test relates to KB-3-1. Put shortly:
as §1
% is scaled to controls: 0 for no effect and ±100 for the full control effect; potency is read from the fitted curve at half-maximal effect.

For `CC1(C)Cc2c(sc(NC(=S)NC(=O)c3ccccc3)c2C(=O)O)CO1`, the outcome in the test on CRL-7250, in the test with HEK293, in the test with HaCat and in the test with KB-3-1 was inactive.
On to `COCCOc1nc(-c2ccc(Cl)c(Cl)c2)n(-c2ccc(NC(=O)CCl)cc2)n1`, for which the Potency with CRL-7250 is 6.62 µM (active); with HEK293, 3.72 µM (active) and 4.61 µM (active); in the test with KB-3-1, 18.7 µM (active). Further, the molecule was called inactive in the test on HaCat.
On to `Cc1nc(N)sc1-c1ccnc(Nc2ccc(N3CCOCC3)cc2)n1`, for which the Potency in the test with CRL-7250 was 9.35 µM (active) and 5.17 µM (active); in the test on HEK293, 10.5 µM (active) and 7.31 µM (active); in the test with HaCat, 18.7 µM (active) and 1.16 µM (active); with KB-3-1, 1.66 µM (active) and 1.64 µM (active).
On to `O=c1cc(N2CCOCC2)oc2c(-c3cccc4c3sc3ccccc34)cccc12`, for which the max response in the test on CRL-7250 is -14.3%; in the test on HaCat, -6.51%. In addition, the Potency with HEK293 was 2.96 µM (active). In addition, in the test with KB-3-1, the result was inactive.
Consider `CCOC1OC(=O)C[C@H]1NC(=O)[C@@H]1CCCN1C(=O)[C@@H](NC(=O)c1ccc(N)c(Cl)c1)C(C)(C)C` (some centres undefined), for which the result in the test on CRL-7250, with HaCat and with KB-3-1 was inactive. Further, the max response with HEK293 was -6.79%.
Turning to `O=C(Nc1cc(Cl)cc2c1[nH]c1cnccc12)c1cccnc1`, the max response was -0.841% with CRL-7250, 3.08% with HEK293, -0.0712% in the test on HaCat and -1.81% with KB-3-1.
For the molecule `NC1CCC(Nc2nc(Nc3ccc(C(=O)N4CCCCC4)cc3)c3ncn(-c4cccc(F)c4)c3n2)CC1` (centres undefined), the molecule was classed as inactive in the test with CRL-7250, with HEK293 and in the test on HaCat. Moreover, the max response in the test with KB-3-1 was -2.33%.
Regarding `COC(=O)C1=CO[C@@H](O)[C@@H]2C(CO)=CC[C@@H]12`, the max response with CRL-7250 is 0.508%; in the test with HEK293, 4.92%; in the test with HaCat it was 3.95%; in the test with KB-3-1 it was -1.15%.
In the case of `CC(C)(Cc1ccc2ccccc2c1)NC[C@@H](O)COc1cccc(Cl)c1C#N`, the outcome in the test on CRL-7250 was inactive. The max response is -1.92% with HEK293, -22.6% in the test with HaCat and 2.48% in the test on KB-3-1.
Consider `CN1CCN(CCOc2cc(OC3CCOCC3)c3c(Nc4c(Cl)ccc5c4OCO5)ncnc3c2)CC1`, for which the Potency in the test on CRL-7250 was 10.3 µM (active); with HEK293, 26.4 µM (active) and 16.4 µM (active); in the test with HaCat, 3.32 µM (active) and 366 nM (active). For the same molecule, the max response in the test with KB-3-1 is 2.81% and -8.03%.
`CC(=O)Nc1ccc([C@H](C)C(=O)Nc2ncc(C(C)C)s2)cc1`: the Potency in the test on CRL-7250 was 2.35 µM (active) and 1.84 µM (active); in the test with HEK293, 4.69 µM (active) and 4.11 µM (active); with HaCat, 10.5 µM (active) and 18.4 µM (active); in the test on KB-3-1, 5.17 µM (active).
On to `O=C(O)c1ccc(-c2c[nH]c3ncc(-c4ccccc4)cc23)cc1C1CCCC1`, for which, in the test with CRL-7250, the max response was -5.06%. For the same molecule, the result with HEK293, with HaCat and in the test on KB-3-1 was inactive.
`COc1cc(Nc2ncc(F)c(Nc3ccc4c(n3)NC(=O)C(C)(C)O4)n2)cc(OC)c1OC`: the Potency was 2.31 µM (active) with CRL-7250 and 8.33 µM (active) in the test with HEK293. For the same molecule, the results for the max response with HaCat and in the test with KB-3-1 were -23.4% and 2.88%, respectively.
As for `CO[C@H]1C[C@@H]2CC[C@@H](C)[C@@](O)(O2)C(=O)C(=O)N2CCCC[C@@H]2C(=O)O[C@H]([C@@H](C)C[C@@H]2CC[C@H](O)[C@H](OC)C2)CC(=O)[C@H](C)C=C(C)[C@@H](O)[C@@H](OC)C(=O)[C@H](C)C[C@H](C)C=CC=CC=C1C`, the values for the max response with CRL-7250, in the test with HEK293 and with KB-3-1 were -19.3%, -97.2% and -8.34%, respectively. Further, the molecule was called inactive with HaCat.
As to `CC(=O)O[C@]1(C(C)=O)CC[C@@H]2[C@@H]3C[C@H](C)C4=CC(=O)CC[C@]4(C)[C@H]3CC[C@@]21C`, the max response with CRL-7250 is 2.81%. The molecule was classed as inactive in the test with HEK293, with HaCat and in the test with KB-3-1.
As to `COc1cc(NC(=O)c2ccc(-c3ccc(Cl)cc3)o2)cc(OC)c1`, the molecule was called inactive in the test with CRL-7250 and in the test with HaCat. The max response in the test with HEK293 was 2.11%; in the test on KB-3-1, 5.65%.
On to `OC[C@@H](O)[C@H](O)[C@H](O)[C@@H](O)CO`, for which the max response is 3.59% and -3.14% with CRL-7250; -5.61% and 12.2% in the test on KB-3-1. For the same molecule, the outcome in the test on HEK293 and in the test with HaCat was inactive.
Regarding `CO[C@@H](C(=O)N1Cc2[nH]nc(NC(=O)c3ccc(N4CCN(C)CC4)cc3)c2C1)c1ccccc1`, the Potency in the test on CRL-7250 was 5.26 µM (active); with HEK293, 4.18 µM (active); in the test with HaCat it was 2.35 µM (active); in the test on KB-3-1, 11.8 µM (active).
The matching figures for `O=C1c2ccccc2-[n+]2ccc3c([nH]c4ccccc43)c21`: 4.69 µM (active), 2.64 µM (active), 1.32 µM (active) and 2.96 µM (active).
In the case of `CCC(CC)[C@H](NC(C)=O)[C@@H]1[C@H](O)[C@@H](C(=O)O)C[C@@H]1N=C(N)N`, the max response with CRL-7250 is 2.58%; in the test on HEK293 it was -9.34%; in the test on KB-3-1, 7.98%. In the test on HaCat, the call was inactive.
On to `CCCCCCCCCCCC1=C(O)C(=O)C=C(O)C1=O`, for which the molecule was classed as inactive in the test on CRL-7250, in the test on HEK293, with HaCat and in the test with KB-3-1.
